Unmarked numbers belong to inactive results. Inconclusive results are not listed. Entries that show only a call come without a potency. Active and inactive are the calls of the source. Unless noted, calls follow the shape of the dose curve; as a rule, active = well fitted curve in the direction sought with a large enough effect in the repeat runs; inconclusive = weak or mixed curves; inactive = no such curve, though single readings can be large; an effect the other way counts as inactive or inconclusive.
Key:
[1] = qHTS assay to identify small molecule agonists of the hypoxia (HIF-1) signaling pathway - cell viability counter screen (AID 1224844; calls by dose curve; also: nearly all actives have a fitted effect of over 50% in size)
Summary of the method: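 HRE-bla ME-180 cells in medium with 0.5% dialyzed FBS were preincubated 5 hrs at 37C, exposed to compounds for 17 hrs, then viability was read as CellTiter-Glo luminescence after 30 min at room temperature, in the reporter wells.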

[2] = qHTS assay to identify small molecule agonists of H2AX (AID 1224845; active = well fitted activation curve with a large enough effect in the signal ratio in the repeat runs, not every such curve was filed as active; the % refers to the signal ratio)
Summary of the method: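 Phospho-H2AX Ser139 measured by HTRF (ex 320 nm; em 665 and 620 nm) after 24 hr antibody incubation. Compounds, 15 concentrations, 0.76% DMSO, were applied to CHO-K1 cells for 3hr at 37C before lysis.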

[3] = qHTS assay to identify small molecule agonists of the hypoxia (HIF-1) signaling pathway (AID 1224846; active = well fitted activation curve with a large enough effect in the signal ratio in the repeat runs, not every such curve was filed as active; the % refers to the signal ratio)
Summary of the method: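 HRE-bla ME-180 cells (beta-lactamase reporter under hypoxia response element) were plated at 2,000 cells/well in medium with 0.5% dialyzed FBS, rested 5 hrs, then given compounds in DMSO for 17 hrs at 37C, 5% CO2. Reporter induction was read with CCF4-AM FRET substrate.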

[4] = qHTS assay to identify small molecule agonists of H2AX - cell viability counter screen (AID 1224847; calls by dose curve; also: top concentration of the series differs between compounds; nearly all actives have a fitted effect of over 30% in size)
Summary of the method: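 Read-out: CellTiter-Glo luminescence, 30 min RT. Cells: wild-type CHO-K1, 1000/well, 10% FBS, plated overnight at 37C. Treatment: 15 concentrations, 3 hr, 37C, 0.76% DMSO.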

[5] = qHTS assay to identify small molecule antagonists of the estrogen related receptor (ERR) signaling pathway from Tox21 library (AID 1224848); also: nearly all actives have a fitted effect of over 50% in size
Summary of the method: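 Antagonist-mode screen of the Tox21 10K library in an NTP-provided ERR reporter cell line; 18 h compound exposure at 37 C, luminescence measured with ONE-Glo.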

[6] = qHTS assay to identify small molecule agonists of the estrogen related receptor (ERR) signaling pathway from Tox21 library (AID 1224849; calls by dose curve; also: nearly all actives have a fitted effect of over 15% in size); conditions: ERR reporter cell line, ONE-Glo luciferase, 18 h; at 92.4 µM (top of the series) unless noted
Summary of the method: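 ERR reporter cell line (NTP) seeded, rested 6 h at 37 C/5% CO2, then pinned with Tox21 compounds in DMSO. After 18 h at 37 C, ONE-Glo luciferase luminescence was read following 30 min at room temperature.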

[7] = qHTS RealTime-Glo MT Cell Viability Assay in HepG2 cells - 24 hour (AID 1224867); also: nearly all actives have a fitted effect of over 50% in size
Summary of the method: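 Tox21 10K library screened in qHTS format on HepG2 cells carrying RealTime-Glo reagents. Compounds were added after a 5 h preincubation, and the luminescent signal from continuous culture was measured repeatedly during 40 h treatment.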

[8] = qHTS RealTime-Glo MT Cell Viability Assay in HEK293 cells - 32 hour (AID 1224868); also: nearly all actives have a fitted effect of over 50% in size; also: potency is read from the fitted curve at half-maximal effect; as to activity change, negative = cytotoxic: top concentration of the series differs between compounds
Summary of the method: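 Luminescence generated by NanoLuc from substrate produced by living HEK293 cells served as the viability signal. Each value reflects the reading at its stated time point during continuous 40 h compound exposure at 37 C.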

[9] = A CellTox Green Cytotoxicity Assay to monitor cytotoxicity in HEK293 cells - 0 hour (AID 1224869); also: nearly all actives have a fitted effect of over 50% in size
Summary of the method: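 HEK293 cells premixed with CellTox Green dye were seeded at 600 cells/well and left 5 h at 37 C/5% CO2 before pin transfer of 23 nL compound in DMSO. Fluorescence from dye bound to dead-cell DNA was read during 40 h treatment.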

[10] = qHTS RealTime-Glo MT Cell Viability Assay in HepG2 cells - 40 hour (AID 1224870); also: nearly all actives have a fitted effect of over 50% in size
Summary of the method: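 Real-time viability: cells seeded at 600 per well together with NanoLuc and cell-permeant prosubstrate, compounds added after 5 h incubation. Luminescence tracked at 0, 8, 16, 24, 32 and 40 h of exposure.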

SMILES	Potency [1]	Potency [2]	outcome [3]	Potency [4]	Potency [5]	activity change, positive = activation [6]	Potency [7]	Potency [8]	Potency [9]	Potency [10]	activity change, negative = cytotoxicity [1]	activation (H2AX phosphorylation) [2]	activation [3]	activity change, negative = cytotoxicity [4]	activity change, negative = cytotoxicity [7]	activity change, negative = cytotoxic [8]	cytotoxicity [9]	activity change, negative = cytotoxic [10]
CCCCCCCC(=O)OCCCCCC	inactive	inactive	inactive	inactive	inactive	-7.04%	inactive	3.47 µM (active)	inactive	inactive								
CC(C)Cc1ccc(CC(=O)O)cc1	inactive	inactive	inactive	inactive	inactive	-10.3% [at 42.5 µM]	inactive			inactive								
CC1C(C)(C)C2=C(C(=O)CCC2)C1(C)C (stereo unspecified)	inactive	inactive	inactive	inactive	inactive	-0.756%	inactive	inactive	inactive	inactive								
COc1ccc(C(=O)NCc2ccc(OCCN(C)C)cc2)cc1OC	inactive	inactive	inactive	inactive	inactive	-0.159% [at 42.5 µM]	inactive	inactive	inactive	inactive								
CC(=O)NNC(C)=O	inactive	inactive	inactive	inactive	inactive	2.66%	inactive	inactive	inactive	inactive								
O=C(O)CCS	inactive	inactive	inactive	inactive	inactive	4.53%	inactive		inactive	inactive								
CCCCOC(=O)CCCCC(=O)OCCCC	inactive	inactive	inactive	inactive	inactive	-0.363%	inactive		inactive	inactive								
CC(C)(C)CCCCCCOC(=O)c1ccccc1C(=O)OCCCCCCC(C)(C)C	inactive	inactive	inactive	inactive	inactive	-3.55%	inactive	inactive	inactive	inactive								
ClC1=C(Cl)C1(Cl)Cl	inactive	inactive	inactive	inactive	inactive	7.16%	inactive	inactive	inactive	inactive								
C=CC(=O)NC(C)C	inactive	inactive	inactive	inactive	inactive	4.77%	inactive	inactive	inactive	inactive								
CNCc1ccc(NC(=O)c2c[nH]c3c2C(=O)CCC3)cc1	inactive	inactive	inactive	inactive	inactive	-17.3%	inactive		inactive	inactive								
CCCCC(CC)COS(=O)(=O)O (stereo unspecified)	inactive	inactive	inactive	inactive	inactive	3.39%	inactive	inactive	inactive	inactive								
CCC(CO)(CO)[N+](=O)[O-]	inactive	inactive	inactive	inactive	inactive	1.64%	inactive	inactive	inactive	inactive								
COC(=O)c1sccc1S(N)(=O)=O	inactive	inactive	inactive	inactive	inactive	0.3%	inactive		inactive	inactive								
Nc1ccc(F)cc1	inactive	inactive	inactive	inactive	inactive	0.224%	inactive	inactive	inactive	inactive								
CC(C)c1ccc(C#N)cc1	inactive	inactive	inactive	inactive	inactive	-9.84%	inactive	15.5 µM (active)	inactive	inactive								
N[C@@H](Cc1cc(I)c(O)c(I)c1)C(=O)O	inactive	inactive	inactive	inactive	inactive	2.55% [at 42.5 µM]	inactive		inactive	inactive								
CCCCCCCCCCCC(=O)OCC(O)CO (stereo unspecified)	inactive	inactive	inactive	inactive	inactive	2.33%	inactive	inactive	inactive	inactive								
Cc1c[nH]c2ccccc12	inactive	inactive	inactive	inactive	inactive	0.349% [at 42.5 µM]	inactive	inactive	inactive	inactive								
CC(C)CC(O)CC(C)C	inactive	inactive	inactive	inactive	inactive	2.06%	inactive	inactive	inactive	inactive								
C1CCCCC1	inactive	inactive	inactive	inactive	inactive	7.76%	inactive	inactive	inactive	inactive								
O=C1CC[C@@H](C(=O)O)N1	inactive	inactive	inactive	inactive	inactive	3.84% [at 42.5 µM]	inactive	inactive	inactive	inactive								
CCC1CCC(CCC(=O)O)C1 (stereo unspecified)	inactive	inactive	inactive	inactive	inactive	-14.4%	inactive	inactive	inactive	inactive								
CCO[Si](C)(CCCOCC1CO1)OCC (stereo unspecified)	inactive	inactive	inactive	inactive	inactive	0.152%	inactive	inactive	inactive	inactive								

SMILES	Potency [1]	Potency [2]	outcome [3]	Potency [4]	Potency [5]	activity change, positive = activation [6]	Potency [7]	Potency [8]	Potency [9]	Potency [10]	activity change, negative = cytotoxicity [1]	activation (H2AX phosphorylation) [2]	activation [3]	activity change, negative = cytotoxicity [4]	activity change, negative = cytotoxicity [7]	activity change, negative = cytotoxic [8]	cytotoxicity [9]	activity change, negative = cytotoxic [10]
Cc1oc(=O)oc1COC(=O)[C@@H]1N2C(=O)[C@@H](NC(=O)[C@H](N)c3ccccc3)[C@H]2SC1(C)C	inactive	inactive	inactive	inactive	inactive	1.21% [at 42.5 µM]	inactive	inactive	inactive	inactive								
C=Cc1ccc(OC(C)=O)cc1	inactive	inactive	inactive	inactive	inactive	12.7%	inactive	inactive	inactive	inactive								
O=C1c2ccccc2C(=O)c2c(O)ccc(O)c21	inactive	inactive	inactive	inactive	inactive	-2.45%	inactive	inactive	inactive	inactive								
COC1CCC=CO1 (stereo unspecified)	inactive	inactive	inactive	inactive	inactive	5.99%	inactive	inactive	inactive	inactive								
CCOC(=O)c1ccc(NC(=O)CN2CCCCC2)cc1	inactive	inactive	inactive	inactive	inactive	5.71% [at 42.5 µM]	inactive	inactive	inactive	inactive								
CC(C)N=C=NC(C)C	inactive	inactive	inactive	inactive	inactive	2.53%	inactive	inactive	inactive	inactive								
COc1cc(NS(=O)(=O)c2ccc(N)cc2)nc(C)n1	inactive	inactive	inactive	inactive	inactive	5.82% [at 42.5 µM]	inactive	inactive	inactive	inactive								
C1=CCC2CC=CC2C1 (stereo unspecified)	inactive	inactive	inactive	inactive	inactive	1.2%	inactive	inactive	inactive	inactive								
COC(C)(C)OC	inactive	inactive	inactive	inactive	inactive	2.58%	inactive		inactive	inactive								
O=C(O)c1ccc(O)cc1O	inactive	inactive	inactive	inactive	inactive	-9.45%	inactive		inactive	inactive								
O=C(O)CN1C(=O)c2cccc3cccc(c23)C1=O	inactive	inactive	inactive	inactive	inactive	3.18% [at 42.5 µM]	inactive		inactive	inactive								
CCCCCCCCCCCCCC(=O)OCC(O)CO (stereo unspecified)	inactive	inactive	inactive	inactive	inactive	1.85%	inactive	inactive	inactive	inactive								
[Cl][Nd]([Cl])[Cl]	inactive	inactive	inactive	inactive	inactive	-6.02%	inactive		inactive	inactive								
CCNc1nc(N)nc(Cl)n1	inactive	inactive	inactive	inactive	inactive	3.57%	inactive	inactive	inactive	inactive								
CC(C)(O)CCc1ccccc1	inactive	inactive	inactive	inactive			inactive	inactive	inactive	inactive								
CC(C)N(C)C	inactive	inactive	inactive	inactive			inactive	inactive	inactive	inactive								
CCCCCCCCCCCCCOC(=O)CCSCCC(=O)OCCCCCCCCCCCCC											4.03% [at 15.8 µM]	0.898% [at 31.6 µM]	0.146% [at 15.8 µM]	-1.78% [at 31.6 µM]	-1.37% [at 15.8 µM]	-0.356% [at 15.8 µM]	6.82% [at 15.8 µM]	6.27% [at 15.8 µM]
CCCCOCCOC(=O)c1cccnc1	inactive	inactive	inactive	inactive			inactive	inactive	inactive	inactive								
CCCCCCC(O)CCCCCCCCCCC(=O)OC (stereo unspecified)	inactive	inactive	inactive	inactive			inactive	inactive	inactive	inactive								
O=C1[C@@H]2[C@H]3CC[C@H](C3)[C@@H]2C(=O)N1CCCCN1CCN(c2ncccn2)CC1	inactive	inactive	inactive	inactive			inactive	inactive	inactive	inactive								
O=C(NC(Cc1cc(=O)[nH]c2ccccc12)C(=O)O)c1ccc(Cl)cc1 (stereo unspecified)	inactive	inactive	inactive	inactive			inactive	inactive	inactive	inactive								
O=C(NS(=O)(=O)/C=C/c1ccccc1)c1ccc(F)cc1Cl	inactive	inactive	inactive	inactive	inactive		inactive		inactive	inactive								
CCCCCCOC(=O)CCCCC	inactive	inactive	inactive	inactive			inactive	inactive	inactive	inactive								
